# Rows were chosen to be rich in hits. Some 18% of all compounds tested hit in one or more screens of this group.
# PLK1 PBD inh: inhibitors of human PLK1 polo-box domain binding. Plk1 PBD binding of FITC phosphopeptide, fluorescence polarization. Potency, µM, for inactives: max response, negative = inhibition, usual class: inhibitors. actives 2.8% (n = 360,000). P53350; also: series mostly up to about 57 µM; nearly all actives have a fitted effect of over 65% in size
# TDP1 cell noCPT: qHTS for Inhibitors of human tyrosyl-DNA phosphodiesterase 1 (TDP1): qHTS in cells in absence of CPT | DT40 Tdp1-/- hTDP1 cells, no CPT, ATP luminescence, 48 h | Potency, µM (series often up to 46.2 µM), inactives show at the highest dose activity change, negative = growth inhibition, actives largely listed as inhibitors | actives 15% (n = 420,000) | AID 686978, 2013; also: nearly all actives have a fitted effect of over 55% in size
#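 No-CPT arm: Tdp1-/-;hTDP1 DT40 cells (400/well) plus compounds, incubated ≥48 hr at 37 °C. Readout CellTiter-Glo luminescence.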
# DT40 TDP1 CPT: growth inhibition of DT40 Tdp1-/-;hTDP1 cells with camptothecin (screen for TDP1 inhibitors) | chicken DT40 Tdp1-/-;hTDP1 cells + 20 nM CPT, ATP luminescence, 48 h | Potency, µM (series often up to 46.2 µM), inactives show top-dose activity change, negative = growth inhibition, usual class: inhibitors | actives 12% (n = 420,000) | AID 686979; also: nearly all actives have a fitted effect of over 55% in size
#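 Cell growth measured by CellTiter-Glo luminescence after a minimum 48 h, 37 C compound exposure with 20 nM CPT in Tdp1-knockout DT40 cells stably expressing hTDP1, seeded 400/well; qHTS titration format.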
# VDR inhibitor: vitamin D3 receptor (human) inhibition. P11473. actives 0.93% (n = 400,000). VDR-SRC2-3 peptide fluorescence polarization, 2 h. AID 504847. Potency, µM, inactives show max response, negative = inhibition, hits mostly inhibitors
# Target sequence (P11473 whole entry, looked up): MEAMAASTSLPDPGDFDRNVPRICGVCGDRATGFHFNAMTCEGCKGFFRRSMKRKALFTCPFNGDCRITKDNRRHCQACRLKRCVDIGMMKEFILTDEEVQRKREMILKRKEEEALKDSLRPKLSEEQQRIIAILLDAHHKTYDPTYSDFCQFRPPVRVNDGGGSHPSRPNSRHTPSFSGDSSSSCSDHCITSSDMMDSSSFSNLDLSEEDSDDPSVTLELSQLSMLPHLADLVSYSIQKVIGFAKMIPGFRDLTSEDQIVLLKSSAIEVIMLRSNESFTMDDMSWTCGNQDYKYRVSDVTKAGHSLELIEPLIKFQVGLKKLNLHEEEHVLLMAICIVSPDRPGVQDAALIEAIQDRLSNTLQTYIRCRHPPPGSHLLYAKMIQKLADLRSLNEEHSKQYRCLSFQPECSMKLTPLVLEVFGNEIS
#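 Inhibition of the VDR/SRC2-3 peptide interaction is quantified by fluorescence polarization. Compounds (23 nl, pintool) incubate with the reagents for 2 hours at ambient room temperature.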
# GCN5L2 inh: inhibitors of human GCN5L2 histone acetyltransferase; GCN5L2 HAT assay, ThioGlo1 CoA-SH fluorescence; Potency, µM (titrated, usually from 58.9 µM), inactives show at the highest dose activity change, negative = inhibition, actives largely listed as inhibitors; Q92830; actives 0.21% (n = 390,000); AID 504327
#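 Free CoA generated was detected with ThioGlo1 (50uM) fluorescence at Ex340nm/Em540nm, read immediately and after 20 min at room temperature. Enzyme, 20 nM in HEPES pH 7.5 buffer, saw compounds 15 min before adding 75uM H3(1-25) peptide and 70uM acetyl-CoA.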
# TDP1 block: inhibitors of human tyrosyl-DNA phosphodiesterase TDP1 | AID 485290 | actives 0.28% (n = 350,000) | Q9NUW8 | Potency, µM (doses to about 130 µM), without a hit: at the highest dose activity change, negative = inhibition, most hits filed as inhibitors | recombinant TDP1, AlphaScreen DNA substrate cleavage; also: nearly all actives have a fitted effect of over 40% in size
#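 Steps: enzyme plus compound, 15 min RT; add biotin/phosphotyrosine-FITC oligonucleotide (15 nM final), react 5 min; add donor/acceptor beads (10 ug/ml final), 10 min; read AlphaScreen. Tdp1 at 1 nM final.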
# * = called active by the depositor; ? = inconclusive; . = not tested or not shown; [ ] = dose if it differs, or a comment. Calls follow the shape of the dose curve; as a rule, active = well fitted curve in the direction sought with a large enough effect; inconclusive = small, poorly fitted or top-dose-only effect, or another doubt; inactive = no such curve, though single readings can be large; an effect the other way counts as inactive or inconclusive. % is scaled to controls: 0 for no effect and ±100 for the full control effect; potency is read from the fitted curve at half-maximal effect.
SMILES,PLK1 PBD inh,TDP1 cell noCPT,DT40 TDP1 CPT,VDR inhibitor,GCN5L2 inh,TDP1 block
O=C(Cn1c2ccccc2c(=O)c2ccccc21)Nc1cccc(F)c1,10.6µM*,?,16.4µM*,?,1.7%,1.1%
Cc1ccc2nc(-c3ccccc3)nn2c1,-7.0%,?,6.1%,-5.5%,.,.
COc1ccc(C2=NN(CC(=O)NCCCN(C)c3ccccc3)C(=O)CC2)cc1,.,14.6µM*,?,10.4%,-4.4%,3.8%
CC(C)CNS(=O)(=O)c1ccc(CCC(=O)NCCc2ccccc2)cc1,-25.7%,-5.9%,19.0%,3.4%,-2.0%,5.3%
CCCC(=O)NC(c1ccc(OC)c(OC)c1)c1c(O)ccc2ccccc12 (configuration not stated),-4.3%,-1.5%,-13.1%,-8.2%,0.9%,5.2%
O=C(COc1ccc(F)cc1)N(Cc1ccc(Cl)cc1)C1CCS(=O)(=O)C1 (configuration not stated),-5.9%,11.0%,-5.7%,-5.0%,-2.8%,0.7%
CN(C)c1ccc(-c2csc(C(C)(O)c3ccccc3)n2)cc1 (configuration not stated),-5.9%,16.4µM*,14.6µM*,.,.,.
CC(NC(=O)CN1C(=O)COc2ccc(S(=O)(=O)N3CCCCCC3)cc21)c1ccccc1 (configuration not stated),.,?,?,-3.2%,-1.2%,3.5%
Cc1cnc(C(=O)N2CCCC(C(=O)c3ccc(C(C)(C)C)cc3)C2)cn1 (configuration not stated),-4.4%,23.1µM*,?,-8.4%,-1.5%,.
CC1(C)C(=O)C2C[C@]3(O)C4=CC(=O)OC(c5ccoc5)[C@]4(C)CCC3[C@](C)(C2=O)C1CC(=O)O (some centres not stated),.,-25.6%,-1.0%,12.9%,-4.3%,-4.5%[56.1 µM]
CCN1CCN(c2cc(C)c3cc(NC(=O)/C=C/c4cccc(OC)c4OC)ccc3n2)CC1,.,?,?,5.9%,-10.2%,5.9%
C[C@@H]1OC(Oc2ccccc2-c2cc(=O)c3c(O)cc(O)c([C@@H]4O[C@H](CO)[C@@H](O)[C@H](O)[C@H]4O)c3o2)[C@H](O)[C@H](O)[C@H]1O (some centres not stated),.,.,.,-2.5%,0.0%,-2.3%
O=C(Nc1cccc(-c2nc3ccccc3[nH]2)c1)c1ccccc1F,.,?,?,12.7%,-1.2%,4.0%[12.3 µM]
CC(CC(=O)O)Nc1ccccc1O (configuration not stated),2.3%,?,20.6µM*,12.7%,2.9%,.
O=C(c1ccc(-n2c(SCc3cc(F)ccc3F)nc3ccccc3c2=O)cc1)N1CCOCC1,-13.6%,25.9µM*,11.6µM*,-10.5%,-1.9%,-4.3%
Cc1sc2ncn(CC(=O)N3CCN(c4ccccc4F)CC3)c(=O)c2c1S(=O)(=O)N1CCC(C)CC1,.,?,?,7.0%,-5.2%,8.8%
COCCN(C(=O)COC(=O)CCCOc1ccccc1)c1c(N)n(Cc2ccccc2)c(=O)[nH]c1=O,-8.8%,?,-5.1%,-15.4%,-6.1%,-13.9%
CCOc1ccc(S(=O)(=O)N2CCOCC2)cc1NC(=O)CSCc1ccc(C)cc1,-6.4%,4.61µM*,5.17µM*,-1.7%,-6.7%,2.7%
O=c1[nH]c2c(s1)C=Nc1ccccc1N2,13.4µM*,-23.2%,-26.4%,4.0%,-0.7%,-6.0%
COc1ccc([C@H]2CC(=O)C=C(c3ccc(OC)c(OC)c3)C2)cc1,-6.9%,?,11.6µM*,16.2%,-24.4%,-10.3%
CCC(Cc1ccccc1)NC(=O)Cn1ncc2c3ccccc3n(Cc3ccc(F)cc3)c2c1=O (configuration not stated),.,8.2µM*,8.2µM*,5.1%,-2.3%,0.0%
C[C@H](NC(c1cccc2nc(O)c(O)nc12)P(=O)(O)O)c1ccc(Br)cc1 (some centres not stated),.,.,.,18.4%,-9.6%,8.2%
CC1(C(=O)Nc2ccc3[nH]ncc3c2)CCN1C(=O)Cc1ccc(-c2ccccc2)cc1 (configuration not stated),-14.1%,13µM*,16.4µM*,.,.,.
CC12CCC=CC1C(c1ccc3ccccc3c1Br)N(Cc1ccccc1)C2=O (configuration not stated),.,.,.,?,.,7.9%
O=S(=O)(Nc1ccc2c3c(cccc13)CC2)c1ccccc1,-12.2%,13µM*,?,.,.,.
SMILES,PLK1 PBD inh,TDP1 cell noCPT,DT40 TDP1 CPT,VDR inhibitor,GCN5L2 inh,TDP1 block
CCOc1ccc(CNCc2c(C(=O)O)n(Cc3ccc(C)cc3)c3cc(C)ccc23)cc1,.,?,?,6.1%,-5.1%,2.6%
CCOc1ccc(N(CC(=O)NCCc2ccc(C)cc2)S(=O)(=O)c2c(C)noc2C)cc1,1.6%,?,23.1µM*,-1.9%,-2.2%,3.5%
Cc1ccccc1/C=c1\s/c(=C\C(=O)C(C)(C)C)[nH]c1=O,-12.5%,10.3µM*,13µM*,10.0%,-9.3%,-1.9%
COc1ccc(-c2ccc(C(=O)NCc3ccco3)c3occc23)c(C)c1,-10.8%,?,?,.,.,.
O=C(N/N=C/c1ccc([N+](=O)[O-])o1)c1cn(-c2ccccc2)nc1-c1ccccc1,-6.7%,6.51µM*,?,-14.2%,-5.0%,2.3%
CCCn1c2ccccc2c2cnn(CC(=O)Nc3cc(OC)c(OC)c(OC)c3)c(=O)c21,.,?,?,-1.6%,-17.5%,3.7%
CCOc1ccc(NC(=O)CN(C)C(=O)c2ccc(N3CCCC3)c([N+](=O)[O-])c2)cc1OCC,-9.2%,-19.6%,0.1%,-1.3%,-2.6%,.
CCOc1ccccc1Nc1sc(C(=O)c2ccccc2)c(N)c1C(=O)Nc1ccc(F)cc1,.,13µM*,?,11.0%,-3.4%,3.4%
COc1ccc(CC(N)c2csc(NC(=O)Nc3ccc(F)cc3)n2)cc1 (configuration not stated),-13.6%,13µM*,23.1µM*,.,.,.
CCCCCCCCOc1c(OC)cc(/C=C/C(=O)N2CCN(c3ccc(C)c(C)c3)CC2)cc1OC,.,.,.,-19.0%,-20.1%,9.5%
Cc1ccc(NC(=O)C2(C)CCN2Cc2ccccc2OC(F)F)cc1 (configuration not stated),-4.6%,?,?,.,.,.
Cc1ccc(C(=O)NCCc2cc3ccc(C)c(C)c3[nH]c2=O)cc1[N+](=O)[O-],-3.2%,?,10.3µM*,4.5%,-2.1%,0.6%
COc1ccccc1-n1c(SCc2cc(=O)oc3cc(O)ccc23)nc2ccccc2c1=O,-12.5%,?,23.1µM*,-2.2%,?,0.0%
CCOc1ccccc1C(=O)N1CCC(c2nc3ccccc3o2)CC1,.,20.6µM*,?,5.6%,3.4%,-6.8%
CCCC(=O)NC(c1ccccc1OC)c1ccc2cccnc2c1O (configuration not stated),?,4.11µM*,4.11µM*,-1.1%,-10.2%,7.3%

# High-throughput results deposited in PubChem BioAssay by National Center for Advancing Translational Sciences (NCATS).
